From ChEMBL document CHEMBL3433997, “St. Jude Leishmania screening dataset” (2016) come the findings set out here.

The assay has as its target Glucose transporter (Leishmania mexicana) (UniProt O61059). The experiment in a line: ST_JUDE_LEISH: Cytotoxicity at 2uM final concentration against transgenic Leishmania Mexicana promastigotes LmGT2 that are glucose transport deficient and complemented with the L. Mexicana glucose transporter 2. Activity is measured by DNA content using SYBR green in vitro. The class given is functional.
Take `COCCNCc1ccc(-c2ccc3c(Nc4ccc(Cl)cc4F)ccnc3c2)o1`: the inhibition – broadly, the relative decrease from the control value, in per cent – came to 4.33%.

With `CCNc1cc(C(=O)N[C@@H](Cc2ccccc2)[C@H](O)CNC2CCCC2)cc(N2CCCC2=O)c1`, the inhibition is 3.46%. Consider `CCOC(=O)COc1cccc(CNc2ccc3nc(N)nc(N)c3c2)c1`, for which the inhibition is 1.48%. Turning to `CN1CCN(C(C(=O)NCc2cc(Cl)cc(Cl)c2)c2ccc(Nc3cccc(C(F)(F)F)c3)cc2)CC1` (centres undefined), the inhibition was -2.02%. Consider `O=C1CC(C(=O)Nc2cccc(-c3cccc(-c4nc5ccccc5[nH]4)c3)c2)c2ccccc2N1` (centres undefined), for which the inhibition came to 0.51%. Consider `COc1ccc(-c2cccc(NC(=O)c3cccc(C#N)c3)c2)cc1CN(C)CCO`, for which the inhibition was 5.5%.

Take `Cc1ccc(CCC(C)NCC(O)c2cccc(C(F)(F)F)c2)cc1` (centres undefined): the inhibition was 0.17%. Regarding `CCCC(C(=O)OCCNC)(c1ccccc1)c1ccccc1`, the inhibition amounted to 0.81%. As for `Nc1cccc(CNCc2ccc(-c3ccc(-c4nc5cc(C(F)(F)F)ccc5[nH]4)s3)cc2)c1`, the inhibition was found to be 0.65%. As for `O=S(=O)(Nc1cccc(CCN2CCC(N3CCCCC3)CC2)c1)c1cccc(C(F)(F)F)c1`, the inhibition is 0.82%. Take `O=C(C=Cc1ccc(Cl)c(Cl)c1)NCCCCCN1CCC(CCNC(=O)C(c2ccccc2)c2ccccc2)CC1`: the inhibition turned out to be 0.8%. With `N#Cc1ccc(Cn2ccc3c4c(N)nc(N)nc4ccc32)cc1`, the inhibition amounted to 77.7%. To `O=C(Nc1ccc2c(c1)OCO2)c1cc(-c2cccnc2)nc2ccc(Cl)cc12` belongs -0.92%; to `c1ccc(CN2CCC(NCc3ccc(-c4ccc(CNC5CCCC5)cc4)cc3)CC2)cc1`, 0.48%; to `CC(C#N)Cc1ccc(-c2cnc(N)c3cc(-c4ccnc(N)n4)ccc23)cc1` (centres undefined), -0.93%.

As for `CC(C)N1CCC(NC(=O)N2CCCN(c3ncnc4cc(-c5ccc(Cl)cc5)sc34)CC2)CC1`, the inhibition was -3.09%. To `COc1cccc(OC)c1CN1CCC(N(C)CCCCCCCCCN2CCC(OC(=O)Nc3ccccc3-c3ccccc3)CC2)CC1` belongs 111%; to `O=C(NC1CCN(c2ccnc3cc(Cl)ccc23)C1)c1ccc(C(F)(F)F)cc1` (centres undefined), 0.57%; to `Cc1nccn1Cc1cc(C(C)(C)C)c(O)c(C(C)(C)C)c1`, 3.5%. With `CCCCC(CCCC)CN1C(=O)C(c2ccccc2)(c2ccccc2)N=C1N`, the inhibition stood at 0.77%. As to `Cc1ccc(O)c(C(=O)c2cnc3c(c2)c(-c2ccc(F)cc2)c(C#N)c(=O)n3C)c1`, the inhibition is 1.51%. Take `CCOc1cc2c(cc1OCC)C(c1cc(OC)c(O)cc1Cl)NCC2` (centres undefined): the inhibition worked out at 2.79%.

`CCN(CC)CCCC(C)N/C(=N\c1ccccc1Br)Nc1ccc(C#N)cc1O` (centres undefined): the inhibition was -1.67%. For the compound `N=C(N)c1ccc2[nH]c(SCc3ccccc3)nc2c1`, the inhibition was 0.24%. On to `O=C(NCCN1CCN(S(=O)(=O)c2ccc(OC3CCNCC3)c(Br)c2)CC1)c1ccc(Cl)c(Cl)c1`, for which the inhibition turned out to be 4.49%. To `Cc1cc(C(=O)N(Cc2ccc(-c3ccc(CNCCc4ccc(S(C)(=O)=O)cc4)cn3)cc2)C(C)CN(C)C)ccc1[N+](=O)[O-]` (centres undefined) belongs 6.55%; to `Cc1[nH]c(-c2ccc(F)cc2)cc1C(=O)NC1CCN(Cc2ccccc2)CC1`, -0.98%. To `Cc1cc(-c2ccc(Cl)cc2)c2c(N)c(C(=O)Nc3ccc(F)cc3)sc2n1` belongs 0.35%; to `CN(CC(=O)Nc1cc(C(F)(F)F)ccc1-n1cncn1)Cc1nc2ccccc2s1`, 5.21%; to `CN1CCCN(Cc2cccc(-c3ccc(NC(=O)c4cccc(C#N)c4)cc3)c2)CC1`, 9.31%. Take `Cc1cc(N2CCCN(C)CC2)nc(Nc2ccc(Br)cc2)n1`: the inhibition is 1.6%. To `c1ccc2c(c1)CN(CC1CC1)CC1(CCN(Cc3c[nH]c4cnccc34)CC1)O2` belongs 0.54%; to `CCCCCCCc1c(C)nc2c(OC)cccc2c1O`, -0.9%; to `O=C(NCCc1ccc(Cl)c(Cl)c1)C1CCCN(C(=O)c2ccc(O)c(-c3ccc(Cl)c(Cl)c3)c2)C1` (centres undefined), 4.3%.

For `Cc1[nH]c(C)c(-c2ccc(-c3cccc(C(F)(F)F)c3)nc2)c(=O)c1Br`, the inhibition amounted to 6.29%. To `CN1CCCN(Cc2ccc(-c3cccc(NC(=O)c4cccc(C#N)c4)c3)cc2)CC1` belongs 5.62%; to `Cc1cc(NCCCN2CCCC2=O)n2c(nc3ccccc32)c1C#N`, 2.22%; to `CC(=O)Nc1ccc(OCCCCN(Cc2ccccc2C(F)(F)F)c2ccc(C#N)c(C(F)(F)F)c2)cc1`, 7.15%.

For `CC(C)(C)c1ccc(NC(=O)c2ccc(CN3CCCN(CC4CCCCC4)CC3)cc2)cc1`, the inhibition came out at 5.35%.
